High-throughput results from PubChem BioAssay.
AI-2 QS mod: Vibrio harveyi AI-2 quorum sensing modulators, primary screen, JMH597 strain, luminescence/OD600 ratio | Vibrio harveyi JMH597 AI-2 luminescence/OD600 ratio, 9 h; active compounds read low; strain lacks LuxN and CqsS sensors; 0 = neutral-control median | activity change, % at 7.5 µM | actives 0.4% (n = 300,000); in the data active = activity change below about -75%, passing the limit was not always enough; inconclusive = no clear call, values can overlap the other calls;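 also: luminescence divided by OD600 gain over 9 h not by final OD600 alone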
Tat export inh: E. coli Tat export inhibitors, primary screen, MC4100, TorA-mCherry reporter, fluorescence, single point; inhibition, % at 10 µM; AID 488895, 2010; actives 0.036% (n = 340,000);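 active = mean replicate inhibition at least 50% and at least half of replicates individually reaching 50%; inconclusive = only one of the two criteria met; inactive = neither criterion met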;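 also: exported cargo escapes ClpAP degradation while cytoplasmic cargo is degraded and loses fluorescence; 0% = median of neutral control wells and 100% = median of NaSCN control wells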
E coli growth-1: E. coli growth inhibition, primary screen, OD600 | Escherichia coli growth, 23 h; active compounds read low | OD600 absorbance (test concentration not listed) | actives 0.21% (n = 330,000) | AID 1053175, 2014;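 active = OD600 absorbance below the run mean of sample wells minus 3.6 SD, in any replicate, cut at about 0.56 in these data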
phage Ecoli inh: growth loss of phage-infected E. coli, primary screen, RecBCD inhibitor project, absorbance, with phage, HTS; AID 651602, 2012; actives 0.26% (n = 360,000); inhibition, % at 11.9 µM; in the data active = inhibition above about 11%
AddAB inh: growth inhibition of E. coli expressing H. pylori AddAB, primary screen, AddAB inhibitor project, absorbance; inhibition, % at 11.9 µM; actives 0.29% (n = 330,000); in the data active = inhibition above about 12%;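 also: 0% = vehicle wells of infected cells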
E coli growth-2: E. coli V3065 growth inhibition, primary screen, counter-screen for AddAB inhibitor project, absorbance, OD600; inhibition, % at 11.9 µM; actives 0.27% (n = 330,000); 18 h;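 active = inhibition above the campaign's mean inhibition across all tested compounds plus 3 SD, cut at about 9.9% in these data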;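 also: uninfected addAB+ strain grown without phage in ampicillin broth; 0% = DMSO wells and 100% = ciprofloxacin 0.95 µg/ml wells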
JMH597 growth: Vibrio harveyi growth inhibition, confirmation, counter-screen for AI-2 quorum sensing project, JMH597 strain, OD600 absorbance. actives 1% (n = 750). growth inhibition, % at 7.5 µM. shares compounds with AI-2 QS mod. 9 h; lacks LuxN and CqsS sensors;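 active = every replicate shows growth inhibition above 50%; inconclusive = at least half, but not all, replicates pass that cutoff; inactive = fewer than half of replicates pass it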
BB721 lum counter: luminescence inhibition in constitutive-on V. harveyi, confirmation, counter-screen for LuxS inhibitor project, strain BB721, luminescence readout; shares compounds with AI-2 QS mod; Vibrio harveyi BB721 luminescence, 9 h; inhibition, % at 7.5 µM; actives 95% (n = 750); AID 2727, 2010;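 active = inhibition above about 80% in every replicate, not just on average, limit read from the data; inconclusive = at least half of replicates past the limit, but not all; inactive = fewer than half of replicates past the limit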
BB721 growth rt: growth inhibition of V. harveyi BB721, confirmation, cytotoxicity control for AI-2 quorum sensing inhibitors, strain BB721, absorbance OD600; shares compounds with AI-2 QS mod; Vibrio harveyi BB721 growth, 9 h; growth inhibition, % at 7.5 µM; actives 3% (n = 750); AID 2728, 2010;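 active = every replicate shows growth inhibition above 50%; inconclusive = at least half but not all replicates above 50% inhibition; inactive = under half of replicates above 50% inhibition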
AI-2 QS JMH597: Vibrio harveyi AI-2 signaling luminescence modulation – JMH597 strain, confirmation; shares compounds with AI-2 QS mod; Vibrio harveyi JMH597 AI-2 quorum sensing luminescence, 9 h; luxN and CqsS knockout, AI-2 only; inhibition, % at 7.5 µM; actives 97% (n = 750);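 active = every replicate shows more than 75% inhibition of signal versus neutral control wells; inconclusive = half to three quarters of replicates exceed 75% inhibition; inactive = fewer than half of replicates exceed 75% inhibition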
Numbers without * were called inactive; ? = inconclusive; / = no result given. Only some compounds are listed: those with a hit (about 0.79% of all), similar ones and a draw of the others.

SMILES	AI-2 QS mod	Tat export inh	E coli growth-1	phage Ecoli inh	AddAB inh	E coli growth-2	JMH597 growth	BB721 lum counter	BB721 growth rt	AI-2 QS JMH597
CCCC1(c2ccccc2)NC(=O)N(CC(=O)Nc2cc(OC)cc(OC)c2)C1=O (configuration not stated)	-80.6*	-1.2	0.672	0.8	4.9	1.4	7.2	?	-5.2	85.4*
C=CCNC(=S)NNC(=O)c1ccc(OCCC)cc1	6.5	-5.0	0.713	1.1	-1.6	0.0	/	/	/	/
CC1(c2ccc(OC(F)F)cc2)NC(=O)N(CC(=O)Nc2ccc3c(c2)OCO3)C1=O (configuration not stated)	-94.3*	2.5	0.712	3.1	-0.3	-0.4	-4.1	95.8*	-11.0	97.4*
CN(C)C=NN(C)c1ncccc1[N+](=O)[O-]	/	/	0.683	/	/	/	/	/	/	/
O=C(O)CCSC1CC(=O)N(c2ccccc2)C1=O (configuration not stated)	11.2	-6.6	0.641	3.7	0.8	-0.5	/	/	/	/
Cc1ccc(Cn2cc(-c3ccccc3)nn2)cc1	-94.6*	-0.9	0.677	3.2	2.3	0.5	-2.1	98.3*	-3.8	98.8*
COc1cccc(NC(=O)CN2C(=O)NC(C)(c3ccc(C)cc3)C2=O)c1 (configuration not stated)	-90.0*	2.8	0.677	0.7	2.2	0.9	21.0	92.0*	25.1	95.4*
CC1(c2ccc(Cl)cc2)NC(=O)N(CC(=O)Nc2ccc(F)cc2)C1=O (configuration not stated)	-77.8*	7.6	0.67	0.5	1.7	-0.3	-11.5	85.5*	-14.7	89.4*
Cc1ccc(C(=O)OCC(=O)c2c[nH]c3ccccc23)cc1	-78.8*	-3.6	0.738	3.0	-1.1	-1.2	1.3	77.1*	13.5	85.6*
COc1cccc(C=NNC(=O)C(=O)NN=Cc2cccc(OC)c2O)c1O	/	/	0.712	/	/	/	/	/	/	/
CN(C)c1cc(Nc2ccc(O)cc2)c([N+](=O)[O-])c2nonc12	18.5	12.7	0.68	0.2	-1.3	-0.5	/	/	/	/
Cc1ccc(Cc2c(C)[nH]c(=S)[nH]c2=O)cc1	2.0	-1.1	0.643	3.5	0.5	1.1	/	/	/	/
COc1cc(C=NNC(=O)CCc2c(C)n[nH]c2C)ccc1O	/	/	0.73	/	/	/	/	/	/	/
CN(C)C(=O)COc1ncnc2sc(-c3ccccc3)cc12	-84.1*	13.1	0.687	2.8	1.1	-1.3	15.0	94.1*	13.1	97.0*
COC(=O)[C@@]1(Cc2ccc(F)cc2)C2c3cc(C(=O)N(C)C)n(Cc4ccccc4)c3CC2CN1C(=O)c1ccccc1 (some centres not stated)	/	/	0.686	/	/	/	/	/	/	/
Cc1ccc(C=Nn2c(C3CCCCC3)n[nH]c2=S)s1	/	/	0.68	/	/	/	/	/	/	/
COc1ccc(NC(=O)Cc2nnc(SCC(=O)Nc3ccccc3)n2C)cc1	?	2.1	0.667	-1.3	1.7	-1.4	-0.2	2.2	-0.2	0.9
CCn1c(N)nc2c1c(=O)n(C)c(=O)n2C	14.7	2.2	0.666	2.1	0.6	0.0	/	/	/	/
Cc1sc2ncnc(OCC(=O)c3ccc(S(=O)(=O)N4CCCC4)cc3)c2c1C	-90.1*	5.4	0.726	0.7	0.7	-1.2	?	97.8*	68.9*	98.9*
Cc1nc2ccc(C(=O)NN=Cc3ccc(O)cc3)cc2[nH]1	/	/	0.7	/	/	/	/	/	/	/
CC(=O)c1cccc(NC(=O)Cn2cc3c(n2)CCCC3)c1	-89.2*	0.0	0.765	1.5	4.0	1.2	15.4	96.6*	7.2	98.0*
Clc1cccc(CSc2nc3ccncc3[nH]2)c1	-89.1*	-0.6	0.577	4.6	-1.6	-0.8	-38.2	96.0*	-32.8	95.9*
COc1ccc(NC(=O)CN2C(=O)NC(C)(c3ccccc3)C2=O)cc1Cl (configuration not stated)	-94.7*	-1.3	0.693	1.1	2.4	-1.1	24.4	95.7*	13.5	97.6*
CSCCC1NC(=O)N(CC(=O)Nc2ccc(N3CCCCC3)cc2)C1=O (configuration not stated)	-82.4*	-1.5	0.73	3.8	0.7	-3.3	-2.0	91.4*	-11.1	95.5*
Clc1ccc(CON/C=N/c2ncnc3sccc23)c(Cl)c1	-94.8*	3.3	/	2.5	0.3	2.1	8.0	89.6*	21.7	93.6*
SMILES	AI-2 QS mod	Tat export inh	E coli growth-1	phage Ecoli inh	AddAB inh	E coli growth-2	JMH597 growth	BB721 lum counter	BB721 growth rt	AI-2 QS JMH597
CN(C)c1ccc(C=NNc2nc(-c3ccccc3)cc(=O)[nH]2)cc1	/	/	0.682	/	/	/	/	/	/	/
Cc1ccc(-c2[nH]ncc2C(=O)c2ccc(Br)cc2)c(O)c1	-95.3*	-4.4	0.64	3.0	3.4	1.9	13.5	97.4*	-4.8	98.1*
CCC(=O)Nc1sc(Cc2ccc3c(c2)OCO3)c(C)c1C(N)=O	-2.2	-2.9	0.661	-0.1	-0.4	-1.9	/	/	/	/
CCC(C(=O)NC1C(=O)N2C(C(=O)O)=C(CSc3nnc(C)s3)CSC12)c1ccccc1 (configuration not stated)	/	-2.6	0.629	4.2	0.5	-0.2	/	/	/	/
CC(C)C(=O)NC(c1ccccc1)c1cc([N+](=O)[O-])c2cccnc2c1O (configuration not stated)	8.1	1.8	0.667	2.4	3.7	-1.4	/	/	/	/
NCCSC1CC(=O)N(c2ccc(Cl)c(Cl)c2)C1=O (configuration not stated)	-80.0*	-7.3	0.692	-0.5	-0.7	-0.3	3.4	90.5*	33.9	94.0*
COc1ccc(C)cc1NC(=O)CSc1ccc(-c2ccccn2)nn1	9.1	2.4	0.654	9.0	5.6	4.1	/	/	/	/
CC(=O)Nc1cccc(NC(=O)CCc2ccccc2)c1	29.7	-3.8	0.735	3.0	3.2	0.5	/	/	/	/
COc1ccc(NS(=O)(=O)c2ccc(N3C(=O)CCC3=O)cc2)cc1	13.5	0.6	0.666	2.2	0.7	-3.6	/	/	/	/
CNc1nc(SCC(=O)Nc2ccc(Cl)c(Cl)c2)nc(N2CCOCC2)n1	?	-0.3	0.741	1.9	-0.8	-0.8	-13.0	-12.6	-22.1	-2.3
CCCC=C(CCC)C(NC(=O)c1ccc(C(F)(F)F)cc1)c1ccccc1 (configuration not stated)	/	/	0.686	/	/	/	/	/	/	/
